Records with an inconclusive call do not appear. Unmarked numbers belong to inactive results. Active and inactive are the calls of the source. Calls follow the shape of the dose curve; as a rule, active = well fitted activation curve with a large enough effect; inconclusive = small, poorly fitted or top-dose-only effect; inactive = no such curve, though single readings can be large or run the other way.
assay: qHTS assay for re-activators of p53 using a Luc reporter: Hit Validation; details: p53-responsive luciferase reporter cells, luminescence, H1299 line expressing heat-sensitive Ala138Val p53; series mostly up to 46.1 µM; activation: at the top concentration; also: nearly all actives have a fitted effect of over 75% in size; as to activation: 0% is about no effect
Method in brief: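 Hit confirmation with a 1:5 dilution series, at 37 deg C for 24 hrs, in H1299 cells co-expressing temperature-sensitive p53-A138V and p53-responsive luciferase. Nocodazole served as control; luminescence read after 10 min with detection reagent.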
Potency is read from the fitted curve at half-maximal effect.

Question: Which “activation” value does the source give for `Cc1ccc2nc(C(F)(F)F)c(C#N)c(N)c2c1` here?
Answer: -34.9%

Question: Which “activation” value does the source give for `CC(C)c1ccc(C(O)c2nc3ccccc3n2C)cc1` (stereo not drawn) here?
Answer: 19.8%

Question: With `COc1cccc(/C=N/NC(=O)c2nc(-c3ccccc3)cc(-c3ccccc3)n2)c1O` as the molecule, how does the activation read?
Answer: -23.6% [at 9.22 µM]

Question: For `Brc1c(CSc2nc3ccccc3s2)nc2ncccn12`, which Potency is on record?
Answer: 9.2 µM (active)

Question: For `S=C(Nc1ccccc1)Nc1nc2ccccc2n1CCOc1ccc(Br)cc1`, which “activation” value is on record?
Answer: -11.5%

Question: For `C(=N\Nc1nc2ccccc2s1)/c1ccc2c(c1)OCO2`, which Potency is on record?
Answer: 2.59 µM (active)

Question: For `Nn1cnnc1N/N=C\c1ccc(-c2ccccc2[N+](=O)[O-])o1`, which “activation” value is on record?
Answer: -84.4%

Question: For `C#CC(C)(CC)NC(=O)Cn1nnc(-c2ccc(S(C)(=O)=O)cc2)n1` (stereo not drawn), which “activation” value is on record?
Answer: -1.56%

Question: For `O=C(c1ccccc1)n1c(=S)nc2ccccn21`, which Potency is on record?
Answer: 0.164 µM (active)

Question: Which Potency does the source give for `CN(C)c1ccc(N=Cc2nc(-c3ccccc3)oc2OC(=O)c2cccc(Cl)c2)cc1` here?
Answer: 2.06 µM (active)

Question: For `Clc1ccc(-c2cn3cc(Br)ccc3n2)cc1Cl`, which Potency is on record?
Answer: 0.206 µM (active)

Question: With `Cc1occc1C(=O)NNC(=S)Nc1ccccc1C(F)(F)F` as the molecule, how does the Potency read?
Answer: 13 µM (active)

Question: With `CN(NC1CC(=O)N(c2ccccc2)C1=O)c1ccccc1` (stereo not drawn) as the molecule, how does the “activation” value read?
Answer: 13.5%

Question: For `COc1ccc(/C(O)=C2/C(=O)C(=O)N(CCN3CCOCC3)C2c2ccccn2)cc1` (stereo not drawn), which “activation” value is on record?
Answer: 5.21%

Question: Which “activation” value does the source give for `Cc1ccc(C2C(C#N)=C(N)Oc3cc4c(cc32)OCO4)cc1` (stereo not drawn) here?
Answer: 27.1%

Question: Which “activation” value does the source give for `O=C(Nc1cccnc1)c1ccc([N+](=O)[O-])s1` here?
Answer: 17.2%

Question: With `Nc1ccc(-c2cnc(-c3ccc(N)cc3)nc2)cc1` as the molecule, how does the Potency read?
Answer: 0.291 µM (active)

Question: With `Cc1ccc(C(=O)Nc2cnc3sc(C)nn3c2=O)cc1` as the molecule, how does the Potency read?
Answer: 6.51 µM (active)

Question: Which “activation” value does the source give for `CN(C(=O)CSc1nnc(-c2ccco2)o1)C1CCCCC1` here?
Answer: -86.5%

Question: Which “activation” value does the source give for `CCOC(=O)c1ccc2ncc(C(=O)OCC)c(NCc3ccco3)c2c1` here?
Answer: 1.04%

Question: Which “activation” value does the source give for `CCC(=O)c1ccc(OC(=O)Cc2ccc(OC)cc2)cc1` here?
Answer: 4.69%

Question: Which “activation” value does the source give for `CCCCNC(=S)N(Cc1c(C)noc1C)c1ccccc1` here?
Answer: 4.69%

Question: With `Clc1cccc(N/N=C(\Cc2nc3ccccc3[nH]2)c2ccccc2)c1` as the molecule, how does the “activation” value read?
Answer: 20.3%

Question: For `ON=C1c2cc(OCCN3CCCCC3)ccc2-c2ccc(OCCN3CCCCC3)cc21`, which “activation” value is on record?
Answer: -11.5%

Question: Which Potency does the source give for `COc1cc(N/N=C/c2ccccc2O)ncn1` here?
Answer: 25.9 µM (active)

Question: For `Cc1c(C(=O)N2CCc3ccccc32)oc2c1C(=O)CC(C)(C)C2`, which Potency is on record?
Answer: 4.11 µM (active)

Question: With `O=C(Cn1cc(SCc2ccc(F)cc2)c2ccccc21)N1CCOCC1` as the molecule, how does the “activation” value read?
Answer: -86.5%

Question: Which “activation” value does the source give for `Cc1ccc(S(=O)(=O)NCC(=O)N2CCc3ccccc3C2)cc1` here?
Answer: -22.4%

Question: Which “activation” value does the source give for `COc1ccc(-n2cnc3c(cnn3CCC#N)c2=N)cc1` here?
Answer: 25.5%

Question: Which “activation” value does the source give for `CC1C(=O)CCN(C(C)(C)C)C1C` (stereo not drawn) here?
Answer: 5.21%

Question: With `Cc1cc(C)nc(SCc2csc(-c3ccccc3)n2)n1` as the molecule, how does the Potency read?
Answer: 13 µM (active)

Question: For `CCOc1ccc(/C=N/NC(=O)CN2CCSCC2)cc1`, which “activation” value is on record?
Answer: -1.56%

Question: Which “activation” value does the source give for `CCC(Sc1nc2ccccc2c(=O)n1CCN1CCOCC1)C(=O)NCc1cccnc1` (stereo not drawn) here?
Answer: -24.5%

Question: Which “activation” value does the source give for `Cc1cccc(-n2nc([N+](=O)[O-])c(=NC3CCN(Cc4ccccc4)CC3)n2O)c1` here?
Answer: 19.8%

Question: Which “activation” value does the source give for `O=C(NCC(=O)N1CCN(c2ncccn2)CC1)c1ccc(F)cc1` here?
Answer: 18.2%

Question: Which Potency does the source give for `OCc1cc(Br)ccc1OCc1nc2ccccc2s1` here?
Answer: 2.91 µM (active)

Question: For `C/C(=N\NC(=O)c1cccs1)C(C)(C)C`, which “activation” value is on record?
Answer: -6.77%

Question: Which Potency does the source give for `Oc1ccccc1-c1cc(-c2ccccc2)n[nH]1` here?
Answer: 3.66 µM (active)
